# HepG2 tox = HepG2 cytotoxicity, counter-screen for TGF-b inhibitors; HepG2 CAGA-GFP viability, ATP luminescence, 18 h; Potency, µM (top dose mostly 46.1 µM), for the others: top-dose activity change, negative = cytotoxicity, usual class: cytotoxic; hit rate 0.76% among 410,000; AID 588856; note: potency is the fitted concentration of half-maximal effect
#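 HepG2 CAGA-GFP cells (1000/well, DMEM with 1% FBS) received compound, then TGF-beta at 500 pg/mL final, and were incubated 18 hours at 37 degrees C. Viability was read by CellTiter-Glo luminescence. Media-only wells were set as complete cell-killing and DMSO as no toxicity.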
# TDP1 cell CPT = DT40-hTDP1 cell growth loss with CPT. hit rate 12% among 420,000. Potency, µM (top dose mostly 46.2 µM), for the others: top-dose activity change, negative = growth inhibition, usual class: inhibitors. chicken DT40 Tdp1-/-;hTDP1 cells + 20 nM CPT, ATP luminescence, 48 h; note: potency is the fitted concentration of half-maximal effect; % is set by controls: 0 for no effect and ±100 for the full control effect; nearly all actives have a fitted effect of over 55% in size
#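 Chicken DT40 Tdp1-/- cells stably complemented with human TDP1 were seeded at 400 cells/well in medium containing 20 nM camptothecin, exposed to pin-transferred compounds, and grown at 37 °C for at least 48 hr. Viability was read as ATP luminescence.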
# TGFb inhibitor = TGF-b pathway inhibition | HepG2 CAGA-GFP TGF-b/SMAD3 reporter, GFP fluorescence, 18 h; TGF-beta stimulated, 500 pg/mL final | Potency, µM (titrated, usually from 46.1 µM), inactives show at the top dose activity, negative = inhibition, hits mostly inhibitors | hit rate 1.2% among 410,000; note: potency is the fitted concentration of half-maximal effect; % is set by controls: 0 for no effect and ±100 for the full control effect; nearly all actives have a fitted effect of over 65% in size
#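 Read-out: total well GFP (ex488/em500-530) summed from mean per-cell fluorescence. Cells: HEPG2 CAGA-GFP, 1% FBS DMEM, 18 h at 37 degrees C with 500 pg/mL final TGF-beta. Unstimulated wells served as the full-inhibition control; stimulated DMSO wells = 0%.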
# TDP1 inh = blocks human tyrosyl-DNA phosphodiesterase 1. recombinant TDP1, AlphaScreen DNA substrate cleavage. Potency, µM (titrated, usually from 130 µM), for inactives: at the top dose activity change, negative = inhibition, actives largely listed as inhibitors. hit rate 0.28% among 350,000. AID 485290; note: potency is the fitted concentration of half-maximal effect; % is set by controls: 0 for no effect and ±100 for the full control effect; nearly all actives have a fitted effect of over 40% in size
# Target sequence (Q9NUW8 whole entry, looked up): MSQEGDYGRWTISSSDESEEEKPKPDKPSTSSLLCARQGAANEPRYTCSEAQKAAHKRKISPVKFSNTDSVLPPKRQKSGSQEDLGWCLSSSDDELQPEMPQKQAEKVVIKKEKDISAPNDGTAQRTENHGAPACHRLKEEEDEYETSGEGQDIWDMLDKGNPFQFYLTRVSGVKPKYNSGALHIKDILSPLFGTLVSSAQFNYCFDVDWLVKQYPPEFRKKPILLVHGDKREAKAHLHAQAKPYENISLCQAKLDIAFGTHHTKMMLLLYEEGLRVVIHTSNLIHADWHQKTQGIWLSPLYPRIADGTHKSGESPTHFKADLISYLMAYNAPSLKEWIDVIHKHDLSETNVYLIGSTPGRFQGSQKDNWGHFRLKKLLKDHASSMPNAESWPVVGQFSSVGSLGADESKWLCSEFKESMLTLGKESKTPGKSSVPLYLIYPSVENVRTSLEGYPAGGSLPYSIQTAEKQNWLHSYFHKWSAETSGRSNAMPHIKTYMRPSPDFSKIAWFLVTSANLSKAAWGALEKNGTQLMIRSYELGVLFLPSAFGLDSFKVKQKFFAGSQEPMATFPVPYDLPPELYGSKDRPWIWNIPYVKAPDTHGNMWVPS
#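 Enzyme-compound mixtures sat 15 min at room temperature, followed by a 5 min reaction with 15 nM final substrate and 10 min with AlphaScreen beads. Recombinant human Tdp1 was used at 1 nM final.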
# IL1B secr inh = inhibitors of inflammasome signaling (IL-1 beta secretion). THP-1 LPS/ATP IL-1B secretion, AlphaLISA, 16 h; hits give low values. AID 743279. activity change, % at 57.5 µM. hit rate 4.7% among 360,000; in the data active = activity change below about -50%; inconclusive = mostly about -30% to -49%; note: % is set by controls: 0 for no effect and ±100 for the full control effect
#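 THP-1 cells pretreated 1 hr with compounds (up to 57.5 uM final), then stimulated with LPS (250 ng/mL final) plus ATP (1.25 mM final); secreted IL-1B measured by AlphaLISA after 16 hr, decreased signal indicating inhibition.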
# TDP1 cell noCPT = qHTS for Inhibitors of human tyrosyl-DNA phosphodiesterase 1 (TDP1): qHTS in cells in absence of CPT. AID 686978, 2013. hit rate 15% among 420,000. Potency, µM (highest dose often 46.2 µM), inactives show at the highest dose activity change, negative = growth inhibition, usual class: inhibitors. DT40 Tdp1-/- hTDP1 cells, no CPT, ATP luminescence, 48 h; note: potency is the fitted concentration of half-maximal effect; % is set by controls: 0 for no effect and ±100 for the full control effect; nearly all actives have a fitted effect of over 55% in size
#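 No-CPT arm: Tdp1-/-;hTDP1 DT40 cells (400/well) plus compounds, incubated ≥48 hr at 37 °C. Readout CellTiter-Glo luminescence.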
# * = called active by the depositor; ? = inconclusive; / = not tested or not shown; [ ] = dose if it differs, or a comment. Sampled rows, rich in hits. Any-hit rate of the full collection: about 19%. Unless noted, calls come from the whole dose curve; as a rule, active = well fitted curve in the direction sought with a large enough effect; inconclusive = small, poorly fitted or top-dose-only effect, or another doubt; inactive = no such curve, though single readings can be large; an effect the other way counts as inactive or inconclusive.
SMILES,HepG2 tox,TDP1 cell CPT,TGFb inhibitor,TDP1 inh,IL1B secr inh,TDP1 cell noCPT
CCc1c(C)nc2ncnn2c1N1CCC(C(=O)NCc2cccs2)CC1,-5%,23µM*,-11%,-8%,31,?
CN(C)Cc1ccccc1-c1cncnc1NCc1ccccc1,/,1%,/,/,/,-24%
Cc1ccc2nc(N(Cc3cccnc3)C(=O)COc3ccccc3)sc2c1,-2%,?,0%,3%,/,-8%
COc1ccc(C2c3c(n(C)c4ccccc34)C(=O)N2CC(=O)Nc2c(C)cc(C)cc2C)cc1 (configuration not stated),-20%,?,?,8%,/,?
Cc1cccc(OCCCn2c(CCNC(=O)C(C)C)nc3ccccc32)c1,-37%,?,?,2%,-6,16µM*
CC(=O)[C@H]1CC[C@H]2C3CC=C4C[C@@H](O)CC[C@]4(C)C3CC[C@]12C (some centres not stated),/,6%,/,4%,/,14%
O=C(c1ccc(-n2ccnc2)cc1)N1CCCC(CO)(Cc2cccc(Cl)c2)C1 (configuration not stated),-16%,4.6µM*,-16%,5%,-1,?
Cc1ccc(C)c(CN2C(=O)c3ccccc3S(=O)c3ccc(C(=O)N(C)Cc4ccccc4)cc32)c1 (configuration not stated),-32%,18µM*,?,7%,/,?
CCCCc1n(CC(=O)c2ccc(Cl)cc2)c2ccccc2[n+]1C,3%,6.5µM*,3%,0%,-68*,6.5µM*
O=C(NC(c1ccc(F)cc1)c1cnccn1)C1CCN(CCOc2ccc(Cl)cc2Cl)CC1 (configuration not stated),-34%,?,?,/,/,16µM*
CCCCCO,1%,3%,8%,0%,-10,-3%
COc1ccc2c(CNC3CCCC3)c(C(=O)O)n(Cc3ccccc3C)c2c1,-11%,?,-6%,3%,/,?
C=CC[C@@H](Cc1ccc(F)cc1)C(=O)OC[C@H]1CCCN1C(=O)[C@H](CC=C)CC(=O)NCCO,1%,?,?,2%,9,?
CC1CCN(CCCNC(=O)c2ccc3c(=O)n(Cc4ccc(Cl)cc4)c(=S)[nH]c3c2)CC1,-32%,?,2%,9%,/,?
O=C1c2ccccc2-c2n[nH]c3cccc1c23,-15%,8.9µM*,-20%,-8%[56.1 µM],-77*,21µM*
O=S(=O)(c1ccc(Cl)cc1)N1CCN(Cc2ccc(O)c3ncccc23)CC1,-1%,6.5µM*,?,8%,38,5.8µM*
Cc1ccc(-n2cc(C(=O)Oc3ccc(F)cc3)c3ccccc3c2=O)cc1,-16%,16µM*,-18%,2%,/,?
COc1ccc(CNC(=O)Cc2c(C)c3cc4c(C)coc4c(C)c3oc2=O)cc1OC,-8%,?,-1%,0%,/,?
O=C(c1cccc(NS(=O)(=O)c2ccc(Br)cc2)c1)N1CCN(c2ccccc2O)CC1,-21%,-4%,-1%,3%,3,-20%
CCN(CC)Cc1c(O)ccc2c(=O)c(-c3ccc4c(c3)OCCO4)coc12,-16%,3.3µM*,8%,5%,1,10µM*
COc1ccc2c(c1)O[C@H](c1ccc3c(c1)OCO3)[C@@H](OC(=O)NCc1ccco1)C2=O,/,/,/,9%,/,/
O=C(c1ccc2ccccc2c1)N1CCN(c2ccc([N+](=O)[O-])c(N3CCOCC3)c2)CC1,-21%,?,?,4%,12,-20%
Cc1cnccc1CN(C)Cc1nc(Cc2ccccc2Cl)no1,-14%,18µM*,-9%,0%,-9,15µM*
O=C(C[C@@H]1C[C@H]2c3cc(NC(=O)C4CCC4)ccc3O[C@H]2[C@@H](CO)O1)NCc1ccc(-c2ccccc2)cc1,16µM*,18µM*,?,/,5,21µM*
CN1CCN(c2ncnc3ccc(-c4cccnc4)cc23)CC1,/,16µM*,/,/,/,?
COc1cccc(-c2nn(C)c3sc(C(=O)NCc4ccc(C)cc4)cc23)c1,-82%,?,?,2%,-19,?

# Screens as filed in PubChem.
